Screening data as filed in PubChem.
Only some compounds are listed: those with a hit (about 1.3% of all), similar ones and a draw of the others.
NR5A2 inv ag – suppresses constitutive activity of human LRH-1; O00482; HEK293T StAR-luciferase reporter, LRH-1 transfected, 24 h; inhibition, % at 3.6 µM; 360,000 tested, 0.13% active;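 active = inhibition above the mean inhibition of all tested compounds plus 3 SD, cut at about 73% in these data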;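 note: 0% = DMSO wells and 100% = reporter-only cells lacking LRH-1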
SRC3 inh – inhibits human SRC3 coactivator | HEK293 GAL4-SRC3 luciferase reporter, luminescence | 360,000 tested, 0.17% active | Q9Y6Q9 | inhibition, % at 3.6 µM | AID 588352;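 active = inhibition above a per-campaign cutoff, the mean of all compounds plus 3 SD, cut at about 60% in these data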;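 note: 0% = DMSO-treated cells and 100% = gossypol-treated cells at 36 µM; higher means less SRC3-driven luciferase light from the GAL4 reporter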
Target sequence (Q9Y6Q9 whole entry, looked up, the tested form may be a part): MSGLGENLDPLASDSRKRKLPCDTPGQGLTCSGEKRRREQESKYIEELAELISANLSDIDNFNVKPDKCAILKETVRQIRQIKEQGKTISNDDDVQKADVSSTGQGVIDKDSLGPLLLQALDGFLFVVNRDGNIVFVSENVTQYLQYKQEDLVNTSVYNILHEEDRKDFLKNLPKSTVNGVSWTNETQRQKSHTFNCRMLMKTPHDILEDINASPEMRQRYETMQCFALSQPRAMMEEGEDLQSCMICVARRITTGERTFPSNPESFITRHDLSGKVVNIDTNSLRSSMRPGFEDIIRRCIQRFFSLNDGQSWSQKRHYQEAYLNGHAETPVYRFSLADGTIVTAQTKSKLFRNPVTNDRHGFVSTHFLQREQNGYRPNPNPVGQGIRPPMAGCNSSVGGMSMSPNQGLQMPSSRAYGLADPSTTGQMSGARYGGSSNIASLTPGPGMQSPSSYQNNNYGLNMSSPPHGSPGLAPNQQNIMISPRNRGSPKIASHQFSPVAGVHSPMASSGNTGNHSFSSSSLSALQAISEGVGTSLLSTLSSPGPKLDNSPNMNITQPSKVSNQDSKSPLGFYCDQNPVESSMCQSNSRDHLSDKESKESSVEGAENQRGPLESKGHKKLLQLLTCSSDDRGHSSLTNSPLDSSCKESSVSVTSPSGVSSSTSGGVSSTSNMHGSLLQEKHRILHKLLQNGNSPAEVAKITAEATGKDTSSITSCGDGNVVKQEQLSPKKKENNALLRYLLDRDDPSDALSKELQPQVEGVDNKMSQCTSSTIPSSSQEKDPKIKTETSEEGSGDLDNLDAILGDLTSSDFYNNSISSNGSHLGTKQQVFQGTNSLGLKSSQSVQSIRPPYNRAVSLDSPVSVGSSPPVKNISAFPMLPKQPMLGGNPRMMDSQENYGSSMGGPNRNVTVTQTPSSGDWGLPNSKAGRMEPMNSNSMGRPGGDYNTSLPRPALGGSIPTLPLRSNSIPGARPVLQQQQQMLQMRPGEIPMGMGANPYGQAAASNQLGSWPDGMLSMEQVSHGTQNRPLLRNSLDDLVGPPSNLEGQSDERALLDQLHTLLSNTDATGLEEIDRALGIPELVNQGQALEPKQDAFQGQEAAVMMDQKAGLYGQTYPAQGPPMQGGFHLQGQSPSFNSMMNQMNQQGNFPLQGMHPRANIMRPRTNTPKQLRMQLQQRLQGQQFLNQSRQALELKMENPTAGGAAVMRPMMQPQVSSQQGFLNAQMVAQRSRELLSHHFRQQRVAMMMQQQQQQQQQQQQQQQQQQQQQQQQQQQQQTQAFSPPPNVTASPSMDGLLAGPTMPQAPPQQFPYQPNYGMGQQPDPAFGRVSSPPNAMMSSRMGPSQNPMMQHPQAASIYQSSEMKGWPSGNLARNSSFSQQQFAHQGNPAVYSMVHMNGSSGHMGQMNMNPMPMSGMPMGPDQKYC
SRC1 inh – inhibits human SRC1 coactivator; Q15788; inhibition, % at 3.6 µM; 360,000 tested, 0.12% active; HEK293 GAL4-SRC1 luciferase reporter, luminescence;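 active = inhibition above the campaign mean plus 3 SD, with each screening campaign given its own cutoff, cut at about 60% in these data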;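 note: 0% = DMSO treated cells and 100% = gossypol at 36 µM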
NCOA2 inhibitor – inhibits human steroid receptor coactivator 2; HEK293 GAL4-SRC2 luciferase reporter, luminescence; inhibition, % at 9 µM; 370,000 tested, 0.17% active; AID 651957;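 active = inhibition above the mean inhibition of all tested compounds plus 3 SD, set per campaign, cut at about 52% in these data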;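 note: 0% = DMSO treated cells and 100% = cells given Gossypol at 36 µM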
COUP-TFII inh – blocks human COUP-TFII nuclear receptor | P24468 | HEK293T NGFI-A luciferase reporter, luminescence | inhibition, % at 8.6 µM | 370,000 tested, 0.7% active;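 active = inhibition above a per-plate cutoff, mean inhibition of test wells between control levels plus 3 SD, cut at about 38% in these data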;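 note: cells cotransfected with COUP-TFII expression vector driving the NGFI-A reporter; 0% = median of COUP-TF2 test wells and 100% = reporter-only cells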
Gli-Sufu block – antagonists of Gli-Sufu signaling; Sufu-KO-LIGHT fibroblasts, Gli luciferase reporter luminescence; inhibition, % at 5 µM; 340,000 tested, 0.74% active; AID 588413;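 active = inhibition above about 55%, limit read from the data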;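 note: 0% = DMSO-treated cells and 100% = wells with medium but no cells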
VP16 Luc counter – VP16 inhibition counter-screen for COUP-TFII. shares compounds with COUP-TFII inh. HEK293 Gal4-VP16 luciferase reporter, luminescence. inhibition, % at 8.5 µM. 2,500 tested, 25% active. AID 687007; in the data active = inhibition above about 13%
NR2F2 inh conf – confirmation of human COUP-TFII (NR2F2) inhibitors; shares compounds with COUP-TFII inh; HEK293 NGFI-A luciferase reporter, luminescence; inhibition, % at 8.5 µM; 2,500 tested, 45% active; AID 687008;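 active = mean inhibition over three repeats above a set limit taken from the earlier primary screen, cut at about 38% in these data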;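 note: 100% = cells given the luciferase reporter alone without the COUP-TF2 vector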
* marks the source's active call; other numbers are inactive results; nt = not tested or not shown.

SMILES	NR5A2 inv ag	SRC3 inh	SRC1 inh	NCOA2 inhibitor	COUP-TFII inh	Gli-Sufu block	VP16 Luc counter	NR2F2 inh conf
COc1ccc(C2CCc3cc4c(cc3C2=NOC(C)=O)OCO4)cc1OC (centres undefined)	4.0	-30.4	-10.8	-2.4	44.3*	nt	-2.2	5.1
O=C(NCc1cccnc1)/C(=C\c1ccc(-c2cccc(Cl)c2)o1)S(=O)(=O)c1ccccc1	68.0	82.1*	6.5	63.0*	42.5*	-20.5	20.6*	37.3
CC1=CC(=O)C(C(C)C)=C/C1=N\OS(=O)(=O)c1ccc(F)cc1	nt	nt	nt	nt	91.7*	nt	28.8*	15.1
CCCn1c(NC(=O)c2cccc(S(=O)(=O)N3CCCC3)c2)nc2ccccc21	14.1	39.0	10.3	20.8	44.6*	-7.0	-6.3	27.5
Cc1ccc2[nH]c3c(NCc4ccco4)ncnc3c2c1	-61.4	-22.0	-40.7	-1.8	46.8*	25.4	-139.1	-24.1
CCN(c1ccccc1)S(=O)(=O)c1ccc(N2CCN(c3ccc(OC)cc3)CC2)nc1	9.7	8.9	0.6	-12.9	2.6	23.8	nt	nt
COCCCN1C(=O)[C@H](CC(=O)NCc2cccc3ccccc23)[C@]2(C(=O)OC)CCCCC=C12	nt	nt	nt	11.4	3.0	nt	nt	nt
CCCOc1ncnc2c1[nH]c1ccccc12	-2.1	-5.0	-27.3	6.8	39.8*	12.0	-40.6	-1.0
Cc1cc(OCC(=O)Nc2ccncc2)cc(C)c1Cl	23.4	13.7	21.9	33.9	56.9*	-15.8	-4.6	32.1
Cc1cc(C)cc(C(=O)OCCN(C)C2CN(Cc3cn(Cc4ccccc4F)nn3)S(=O)(=O)C2)c1 (centres undefined)	nt	nt	nt	-5.7	-6.2	nt	nt	nt
CCOC(=O)[C@]12CCCC3=C1N(CCC3)C(=O)[C@@H](CC(=O)NCc1cccc3ccccc13)C2	nt	nt	nt	-3.8	-1.9	nt	nt	nt
CC(C)CCOc1cccc(OCC(=O)Nc2ccncc2)c1	44.6	33.1	6.7	34.1	62.0*	21.7	-2.5	55.1*
CNC1=C(N(C(C)=O)c2ccc(Br)cc2)C(=O)c2ccccc2C1=O	96.7*	81.2*	80.5*	45.9	47.8*	94.1*	16.8*	35.8
C=CCn1c(COc2ccccc2)nnc1SCC(=O)Nc1ccc(S(=O)(=O)Nc2cc(C)nc(C)n2)cc1	nt	nt	nt	-20.5	-9.4	nt	nt	nt
COc1ccc(Br)cc1C(C[N+](=O)[O-])c1c(N)n(C)c(=O)n(C)c1=O (centres undefined)	27.5	-3.0	-25.8	-27.6	40.7*	7.2	7.4	23.5
CCOC(=O)N1CCN(C(=O)C[C@H]2C[C@@]3(C(=O)OC)C(=C[C@H](COCc4ccccc4)O[C@@H]3C)N(Cc3cccc4ccccc34)C2=O)CC1	nt	nt	nt	20.4	-0.8	nt	nt	nt
O=c1cccc2n1Cc1cc3ccccc3nc1-2	-106.8	-73.0	-83.1	-64.5	-58.1	-62.4	nt	nt
CCc1ccc(CNC(=O)c2cc3c(C)nc4ccccc4c3o2)cc1	14.5	5.6	1.9	40.8	51.3*	39.1	5.9	36.7
O=C1c2ccccc2C2Cc3nnccc3CN12 (centres undefined)	nt	nt	nt	-34.9	-1.5	nt	nt	nt
CC(C)OC(=O)CSc1nc(N)c(C#N)c(-c2cccs2)c1C#N	31.2	24.5	12.1	10.2	44.7*	12.8	5.0	25.2
Cc1ccc(C2CCC3(CCC(=O)N3CCOC(=O)Nc3ccc(Br)cc3)CC2)cc1 (centres undefined)	nt	nt	nt	5.5	3.1	nt	nt	nt
CN1CCN(c2nc3c(c(=O)n(C)c(=O)n3C)n2Cc2ccc(F)cc2)CC1	16.4	7.5	-5.8	0.1	4.1	3.5	nt	nt
Cc1ccc(NC(=O)N2CCC(N(C)CCC(C)C)CC2)cc1F	nt	nt	nt	-2.5	-5.6	nt	nt	nt
Cc1c(CCC(=O)N[C@@H](CCCNC(N)=O)C(=O)O)c(=O)oc2cc3oc4c(c3cc12)CCCC4	-0.6	-0.6	11.3	68.4*	53.0*	20.4	28.6*	28.8
CCN(CC)S(=O)(=O)c1cc(C(=O)Nc2ccncc2)ccc1Cl	15.5	7.2	11.3	23.7	63.5*	12.0	-13.4	24.9
SMILES	NR5A2 inv ag	SRC3 inh	SRC1 inh	NCOA2 inhibitor	COUP-TFII inh	Gli-Sufu block	VP16 Luc counter	NR2F2 inh conf
COC(=O)[C@]12C[C@H](CC(=O)N3CCCCC3)C(=O)N(CCC3=CCCCC3)C1=C[C@H](C1CCCC1)O[C@@H]2C	nt	nt	nt	-6.8	-9.6	nt	nt	nt
O=C(COc1ccc(Nc2ccccc2)cc1)Nc1ccncc1	42.9	-5.0	10.9	14.0	48.2*	1.3	0.8	20.1
CCN(CC)CCCNC(=O)c1cc2cc(Cl)ccc2nc1N	nt	nt	nt	-2.8	4.0	nt	nt	nt
O=[N+]([O-])c1ccccc1/C=C/C1Nc2cccc3cccc(c23)N1	nt	nt	nt	-22.2	-2.7	nt	nt	nt
CC(C)Oc1ncnc2c1[nH]c1ccccc12	16.4	-12.3	-9.2	2.3	38.1*	12.1	-52.7	24.8
O=C(Nc1ccncc1)c1ccc(Cl)c(S(=O)(=O)N2CCCC2)c1	23.6	9.8	-2.9	-4.5	46.2*	12.5	-2.5	14.3
CCOC(=O)[C@]12CCCCC/C=C\1N(CCc1ccc(Cl)cc1)C(=O)[C@H]2CC(=O)NCc1cccc2ccccc12	nt	nt	nt	-15.2	4.4	nt	nt	nt
O=C(Nc1ccc2c(c1)OCO2)N1CCC(c2nc3ccc(Cl)cc3[nH]2)CC1	nt	nt	nt	-14.5	-17.1	nt	nt	nt
O=S(=O)(/C=C/C=C/S(=O)(=O)c1ccccc1)c1ccccc1	28.1	-91.8	-191.0	50.3	50.6*	35.3	49.3*	71.6*
COc1cccc(OC)c1C(=O)Nc1sc2c(c1C(N)=O)CCN(Cc1ccccc1)C2	4.9	-9.1	5.9	0.6	-0.6	10.3	nt	nt
CC(C)(C)c1ccc(-c2cn(-c3ccc(Br)cc3)c3[n+]2CCCS3)cc1	83.1*	50.5	51.3	21.0	49.7*	92.6*	17.6*	36.5
CCCCCc1ccc(OCCCC[n+]2cccc(C)c2)c(CCCCC)c1	58.3	51.5	14.6	3.8	57.4*	85.2*	8.2	27.8
CCOc1cc(/C=C2\CN(CC)C/C(=C\c3ccc(O)c(OCC)c3)C2=O)ccc1O	45.6	43.0	51.1	10.5	79.1*	-1.6	48.3*	72.0*
Nc1cc(-c2ccc(Br)cc2)nn1Cc1ccccc1	13.3	-17.6	-19.1	19.5	37.4*	-23.0	-67.0	10.3
Cc1ccc(NC(=O)c2cc3ccccc3o2)cc1S(=O)(=O)N(C)C	-142.5	-78.5	-105.4	-86.7	-52.4	-121.3	nt	nt
COC(=O)[C@]12C[C@H](CC(=O)NCc3ccc(C)o3)C(=O)N(Cc3ccc(Cl)cc3Cl)C1=C[C@H](C(C)C)O[C@@H]2C1CC1	nt	nt	nt	14.9	-11.1	nt	nt	nt
O=C1C[C@@H](c2ccccc2)N=C2N(Cc3ccc4c(c3)OCO4)C/C(=C/c3ccccc3)N12	nt	nt	nt	1.1	14.1	nt	nt	nt
c1ccc(-n2ncc3c(NCCCN4CCOCC4)ncnc32)cc1	-110.0	-59.8	-91.1	-43.4	-40.0	-55.7	nt	nt
